Assay results published in PubChem BioAssay (NCI).
The panel holds about 79,000 compounds, 15% with a hit somewhere; the sample as a whole holds those more often. A number with no mark means an inactive call. Activity calls are given as the source filed them. Cut-off read from the data, not from the text of the source: active = growth inhibition above about 70%; inactive = the rest.

Test: NCI Yeast Anticancer Drug Screen. Data for the rad50EPP+ strain (AID 151);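 note: 0% = growth of vehicle-treated control cultures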
Conditions: S. cerevisiae rad50 mutant strain, at 3.7 µM, active compounds read high
Summary of the method: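 rad50EPP+ yeast treated with test compounds. Readout: growth vs vehicle control.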

| SMILES | growth inhibition |
| --- | --- |
| O=P(NC1CCCCC1)(OCc1ccccc1)OCc1ccccc1 | 4% |
| COc1oc(C(=O)NC2CCCCC2)c(-c2ccc(Cl)cc2)c1S(=O)(=O)c1ccccc1 | -19% |
| C[Si](C)(C)/C=C/CCNC(C#N)c1ccccc1 (stereo unspecified) | -44% |
| CCOc1ccc(NC(=O)C2=C(C)NC(C)=C(C(=O)Nc3ccc(OCC)cc3)C2c2cccc([N+](=O)[O-])c2)cc1 | -1% |
| CN(C)CCOC1(Cc2ccc(F)cc2)CCC(C(C)(C)C)CC1 (stereo unspecified) | -13% |
| CC(=O)Nc1ccc2c(c1)Cc1cc(N=C3C=CC(=O)O3)ccc1-2 | 77% (active) |
| O=C1C=C(Cl)C(=O)C(c2ccc(Cl)cc2)=C1 | 49% |
| CNCCCNc1c2ccccc2nc2cccc([N+](=O)[O-])c12 | 89% (active) |
| CCCCCCCCCCCC(O)S(=O)(=O)O (stereo unspecified) | 3% |
| CC(C)OC(=O)c1ccc(CCc2cc(O)c(Br)cc2O)cc1 | 80% (active) |
| CCc1cc(O)c(Cl)c(C)c1Cl | 0% |
| C(=Nc1ccc(-c2cc(-c3ccccc3)nc3ccc4ccccc4c23)cc1)c1ccccc1 | 7% |
| CSc1nc(C)c(CCOC(C)=O)c(N=P(c2ccccc2)(c2ccccc2)c2ccccc2)n1 | 5% |
| CS(=O)(=O)SCc1ccc([N+](=O)[O-])cc1 | 57% |
| COC1=C(OC)C(=O)C(Sc2ccc3ccccc3c2)=CC1=O | -10% |
| COc1nc2c(c(=O)n1C)N=C(c1ccccc1)[C@H](C(CC(=O)c1ccccc1)c1ccccc1)C(c1ccccc1)N2 (stereo partly specified) | -30% |
